The text below walks through data of PubChem BioAssay (NCI).

Compounds without any hit were thinned out: in the full panel of roughly 79,000, 15% have a hit. Values without a mark were called inactive. Active and inactive are the calls of the source. Cut-off read from the data, not from the text of the source: active = growth inhibition above about 70%; inactive = the rest.

Assay [1] can be described thus: NCI Yeast Anticancer Drug Screen. Data for the rad50 strain (AID 155).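 Note: 0% = growth of vehicle-only cultures of the same strain.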 Particulars: S. cerevisiae rad50 strain growth inhibition; at 50.0 µM; stronger effect = higher value. In a few lines: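 Yeast carrying a defined DNA repair defect were exposed to test compounds, and growth was compared with vehicle-treated controls to give percent inhibition.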
Assay [2] is described as follows: NCI Yeast Anticancer Drug Screen. Data for the mec2-1 strain (AID 157). Particulars: S. cerevisiae mec2-1 strain, at 50.0 µM, stronger effect = higher value. The method, boiled down:
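Cells of the genetically defined mec2-1 yeast strain are incubated with test compound. Inhibition of growth is calculated against vehicle-treated controls.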

Assay [3] in a line: NCI Yeast Anticancer Drug Screen. Data for the sgs1 mgt1 strain (AID 161).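 Note: 0% = growth of cultures given vehicle only.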 Particulars: S. cerevisiae sgs1 mgt1 strain, at 50.0 µM, stronger effect = higher value. In a few lines:
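Read-out: growth inhibition vs vehicle controls. Cells: mutant yeast strain deficient in DNA damage repair.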

A short description of assay [4]: NCI Yeast Anticancer Drug Screen. Data for the cln2 rad14 strain (AID 165).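 Note: 0% = growth equal to vehicle treated cultures.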 Particulars: S. cerevisiae cln2 rad14 strain, at 50.0 µM, stronger effect = higher value. The method, boiled down: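 The screen exposed genetically defined yeast (cln2 rad14) to test compounds and scored growth inhibition relative to vehicle-treated controls.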
A short description of assay [5]: NCI Yeast Anticancer Drug Screen. Data for the bub3 strain (AID 167). The settings on record: S. cerevisiae bub3 mutant strain, at 50.0 µM, stronger effect = higher value. In a few lines: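 Compounds were applied to a genetically altered yeast strain carrying a cell-cycle control defect. Growth inhibition was scored against vehicle-treated controls.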
The nature of assay [6]: NCI Yeast Anticancer Drug Screen. Data for the mlh1 rad18 strain (AID 175). The settings on record: S. cerevisiae mlh1 rad18 strain growth inhibition; at 50.0 µM; stronger effect = higher value. In a few lines: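 Compound-treated yeast growth, normalised to vehicle controls. Strain bears defined DNA repair mutations.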

In the case of `CCCCC(CC)/C(C)=N/NC(N)=O` (stereo unspecified), the growth inhibition in assay [1] was 4.7%; in assay [2], 9.55%; in assay [3], -5.3%; in assay [4] it was -9.1%; in assay [5], -1.15%; in assay [6], -11.5%.

Turning to `CN(C)/C=N\c1ncnc2c1ccn2C1OC(CO)C(O)C1O` (stereo unspecified), the growth inhibition in assay [1] is -2.15%; in assay [2] it was -5.4%; in assay [3], -10.3%; in assay [4] it was 10.2%; in assay [5], 3.15%; in assay [6], -4.7%.

`NC(=O)CCBr`: the growth inhibition was -15.3% in assay [1]; 20.2% in assay [2]; -5.45% in assay [3]; -20.4% in assay [4]; 1.3% in assay [5]; -29.1% in assay [6].

Take `O=C(c1cccs1)N(C(=S)N1CCN(c2ccccc2)CC1)c1ccccc1`: the growth inhibition is -2.7% in assay [1]; -11.1% in assay [2]; 4.55% in assay [3]; -7.8% in assay [4]; -30.4% in assay [5]; -4.3% in assay [6].

On to `COc1ccc2cc1Oc1ccc(cc1)CC1=NCCc3cc(OC)c(OC)c(c31)Oc1cc3c(cc1OC)CCN(C)C3C2` (stereo unspecified), for which the growth inhibition in assay [1] is -8.75%; in assay [2] it was -14.6%; in assay [3] it was -12.4%; in assay [4], 4.5%; in assay [5], 3.15%; in assay [6], 9.4%.

Turning to `CCOC(=O)c1c(C(C)=O)cnc2c(C#N)cnn12`, the growth inhibition was -1.15% in assay [1]; -1.55% in assay [2]; -4.95% in assay [3]; 41% in assay [4]; 0.6% in assay [5]; -10.9% in assay [6].

Regarding `CC(C)NC(=O)C1C2CCC(CC2)C1C(=O)NC(C)C` (stereo unspecified), the growth inhibition was 0.95% in assay [1]; 34.6% in assay [2]; -4% in assay [3]; -3.3% in assay [4]; 17.7% in assay [5]; 0.35% in assay [6].

As for `CCN(CC)CCCNc1c2ccccc2nc2ccccc12`, the growth inhibition in assay [1] is 13.7%; in assay [2] it was 22.8%; in assay [3], 9.2%; in assay [4] it was 51.6%; in assay [5], -8.1%; in assay [6], 7%.

With `Cc1ccc(C(=O)c2ccc(O)cc2)cc1`, the growth inhibition in assay [1] was -25.4%; in assay [2], -7.65%; in assay [3] it was -6.5%; in assay [4] it was -21.8%; in assay [5] it was -7.6%; in assay [6], -14.2%.

Turning to `Nc1ccccc1/C=C/c1ccnc2ccccc12`, the growth inhibition in assay [1] was 3.7%; in assay [2], 2.55%; in assay [3], 23.6%; in assay [4], 10.2%; in assay [5], -18.1%; in assay [6] it was 47.8%.

For `CSc1cc(/C=C/c2ccccc2)ccc1[N+](=O)[O-]`, the growth inhibition in assay [1] is 1.65%; in assay [2], 0.95%; in assay [3], 4.95%; in assay [4], 15%; in assay [5], 14.3%; in assay [6], 4.45%.

As for `O=C1c2cc([N+](=O)[O-])sc2C(=O)c2ccsc21`, the growth inhibition in assay [1] was 88.6% (active); in assay [2] it was 89.3% (active); in assay [3], 91.2% (active); in assay [4], 90.2% (active); in assay [5] it was 91.1% (active); in assay [6], 90.7% (active).

Take `CN(C)C(=O)NC(=S)N(C)C`: the growth inhibition in assay [1] is -4.05%; in assay [2] it was -10.3%; in assay [3], -9.85%; in assay [4], -13.2%; in assay [5] it was 4.05%; in assay [6], 4.95%.

With `[O-]/[N+]1=[N+](\[O-])c2ccccc2CCCc2ccccc21`, the growth inhibition is -7.35% in assay [1]; -7.3% in assay [2]; -2.6% in assay [3]; -34.1% in assay [4]; -12.8% in assay [5]; -7.1% in assay [6].

Turning to `O=c1oc2ccccc2cc1-n1nnc2ccccc21`, the growth inhibition in assay [1] was -2.65%; in assay [2], 11.1%; in assay [3] it was 18.9%; in assay [4], 2%; in assay [5], 16.1%; in assay [6], 21%.

On to `O=C1C2C(C(=O)N1c1cccc3ccccc13)C1(Cl)C(Cl)=C(Cl)C2(Cl)C1(Cl)Cl` (stereo unspecified), for which the growth inhibition in assay [1] is 91% (active); in assay [2], 93.7% (active); in assay [3], 94.6% (active); in assay [4], 91.5% (active); in assay [5], 89.3% (active); in assay [6] it was 94.5% (active).

On to `COc1ccc(-c2nc(-c3cc4ccccc4oc3=O)cs2)cc1`, for which the growth inhibition is 13.1% in assay [1]; 13.6% in assay [2]; -12.1% in assay [3]; 7.7% in assay [4]; -18.4% in assay [5]; -35.1% in assay [6].

Regarding `CCCCS/C=C\C(=O)OCC`, the growth inhibition in assay [1] is 18.9%; in assay [2], -22.8%; in assay [3] it was -8.5%; in assay [4], -44%; in assay [5], 0.15%; in assay [6], -15.4%.

Regarding `O=C(O)C#Cc1cccnc1`, the growth inhibition is -10.9% in assay [1]; -14% in assay [2]; 0.75% in assay [3]; 6% in assay [4]; -3.4% in assay [5]; -16.9% in assay [6].

On to `Cc1ccc(NC(=O)NC23CC4CC(CC(F)(C4)C2)C3)cc1`, for which the growth inhibition was 20.1% in assay [1]; 4.45% in assay [2]; -34% in assay [3]; 0.25% in assay [4]; -3.65% in assay [5]; -12.3% in assay [6].

With `Cc1cc2c(c3c1C(=O)CC3)CCCC2(C)C`, the growth inhibition in assay [1] was 9.3%; in assay [2], 3.9%; in assay [3], 2.75%; in assay [4] it was -6.2%; in assay [5], 2.15%; in assay [6] it was -1.8%.
